Measurements published in PubChem BioAssay AID1347420 (Sanford-Burnham Center for Chemical Genomics, 2020).
Hit rate of the full screen: of about 1,300 compounds, about 980 (75%) were called active. Inconclusive results (about 4%) are left out. This is one part of the list. Unmarked numbers belong to inactive results. Residues, ends and D or L forms follow the SMILES beside them. *: point of attachment. Cbz = O=C(OCc1ccccc1)*

Target: Sulfhydryl oxidase 1 (Homo sapiens) (UniProt O00391)
Assay: inhibition of human sulfhydryl oxidase QSOX1 – biochemical, HyperBlu H2O2 luminescence, HTS, primary screen (AID 1347420); further: values above 100% were filed as inconclusive
Conditions: recombinant QSOX1, HyperBlu H2O2 luminescence; at 12.5 µM; hits give high values; active = any value above zero

Sulfhydryl oxidase 1 (Homo sapiens), sequence (O00391 whole entry, looked up): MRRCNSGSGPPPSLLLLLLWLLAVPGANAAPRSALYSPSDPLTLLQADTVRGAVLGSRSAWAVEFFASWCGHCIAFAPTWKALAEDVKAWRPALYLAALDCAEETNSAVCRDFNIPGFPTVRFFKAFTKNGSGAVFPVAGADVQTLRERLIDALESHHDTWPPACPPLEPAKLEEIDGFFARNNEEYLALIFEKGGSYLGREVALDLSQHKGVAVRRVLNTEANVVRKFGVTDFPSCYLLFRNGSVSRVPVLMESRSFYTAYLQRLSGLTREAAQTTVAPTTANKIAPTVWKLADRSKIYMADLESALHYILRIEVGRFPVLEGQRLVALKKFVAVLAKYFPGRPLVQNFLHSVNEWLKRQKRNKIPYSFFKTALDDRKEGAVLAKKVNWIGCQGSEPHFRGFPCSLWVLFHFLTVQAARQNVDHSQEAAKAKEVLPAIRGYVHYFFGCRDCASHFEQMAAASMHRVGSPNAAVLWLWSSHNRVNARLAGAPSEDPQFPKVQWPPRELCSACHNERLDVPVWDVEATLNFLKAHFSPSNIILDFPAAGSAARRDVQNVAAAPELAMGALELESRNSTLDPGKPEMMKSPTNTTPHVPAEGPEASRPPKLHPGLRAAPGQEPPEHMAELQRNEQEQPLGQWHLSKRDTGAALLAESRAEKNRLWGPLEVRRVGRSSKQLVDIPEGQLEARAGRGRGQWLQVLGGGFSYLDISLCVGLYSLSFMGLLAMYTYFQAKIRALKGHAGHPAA

SMILES | inhibition
CNc1ncnc2c1ncn2[C@H]1C[C@H](OP(=O)(O)O)[C@@H](COP(=O)(O)O)O1 | 13.4% (active)
COc1cc2c(cc1OC)-c1cc(=Nc3c(C)cc(C)cc3C)n(C)c(=O)n1CC2 | 4.4% (active)
CC(N)=NCCCC[C@@H](N)C(=O)O | 5% (active)
O=C(O)c1cc(=O)c2c(Cl)cc(Cl)cc2[nH]1 | 23.5% (active)
COc1ccc2cc([C@H](C)C(=O)O)ccc2c1 | -13.9%
CC(C)(C)NCC(O)c1cc(O)cc(O)c1 (stereo unspecified) | 3% (active)
CN1C2CCC1CC(OC(=O)C(O)c1ccccc1)C2 (stereo unspecified) | 6.4% (active)
Cn1ccnc1 | 9.1% (active)
CC[N+](CC)(CC)CC | -0.4%
N=C(N)c1ccc(N)cc1 | -0.4%
CCN(CC)CCCN(c1ccccc1)C1Cc2ccccc2C1 | 94.2% (active)
Nn1nnc2ccccc21 | 21.7% (active)
CNC[C@H](O)c1ccc(O)c(O)c1 | 53.5% (active)
COc1cccc2c1[C@@H]1CN(CCCCn3c(=O)[nH]c4c(sc5ncc(-c6ccccc6)nc54)c3=O)C[C@@H]1CO2 | 47% (active)
CCCn1c(=O)c2c(ncn2C)n(CCC)c1=O | 11.9% (active)
NC(=O)NO | 11.4% (active)
COc1ccc(NC(=O)c2ccc(-c3ccc(-c4noc(C)n4)cc3C)cc2)cc1N1CCN(C)CC1 | 3.7% (active)
Nc1ncnc2c1c(I)cn2[C@@H]1C[C@H](N)[C@@H](O)[C@H]1O | 22.5% (active)
O=C(O)CC1CCCc2ccccc2C1O (stereo unspecified) | 8.6% (active)
NNc1nncc2ccccc12 | 92.6% (active)
CC(=O)NNC(=O)N1Cc2ccccc2Oc2ccc(Cl)cc21 | 17.2% (active)
c1cc(CN2CCCCC2)cc(OCCCNc2nc3ccccc3s2)c1 | 7.9% (active)
CC(C)[C@H](NC(=O)OCc1ccccc1)C(=O)N[C@H](C=O)Cc1ccccc1 (Cbz-Val-Phe-aldehyde) | -15.7%
N[C@H](C(=O)O)[C@H](Cc1ccccc1)C(=O)O | 4.3% (active)

SMILES | inhibition
O=C(O)CCC/C=C\C[C@@H]1[C@@H](/C=C/[C@H](O)C2Cc3ccccc3C2)[C@@H](F)C[C@@H]1O | -13.7%
CC1(C)C(=O)N(CCN2CCC(C(=O)c3ccc(F)cc3)CC2)c2ccccc21 | 7.2% (active)
CCOC(=O)C(C)(C)Oc1ccc(Cl)cc1 | -1.7%
O=C(Nc1ccc([N+](=O)[O-])cc1Cl)c1cc(Cl)ccc1O | 11.3% (active)
C#C[C@]1(O)CC[C@H]2[C@@H]3CCC4=Cc5oncc5CC4(C)[C@H]3CCC21C (stereo partly specified) | 22.1% (active)
NCCCNCCCCNCCCN | 19.3% (active)
CCN(CC)CCNC(=O)c1ccc(NS(C)(=O)=O)cc1 | 9.7% (active)
CCn1ccnc1CC1COc2ccccc2O1 (stereo unspecified) | -2.8%
CN1CCC(=C2c3ccccc3C=Cc3ccccc32)CC1 | -2.7%
CCCn1c(=O)c2[nH]c(C3CCCC3)nc2n(CCC)c1=O | 5.5% (active)
CN1C2CCC1CC(OC(=O)c1c[nH]c3ccccc13)C2 (stereo unspecified) | 8.4% (active)
C1CCC(N=C(NC23CC4CC(CC(C4)C2)C3)N2CCOCC2)CC1 | 8.2% (active)
CCC(=O)N1CCN(C(=O)c2ccccc2)CC1 | 3.1% (active)
Fc1ccc(C(c2ccc(F)cc2)N2CCN(C/C=C/c3ccccc3)CC2)cc1 | 5.6% (active)
Nc1nc(N)c2nc(CNc3ccc(C(=O)NC(CCC(=O)O)C(=O)O)cc3)cnc2n1 (stereo unspecified) | 34.3% (active)
Cc1oncc1C(=O)Nc1ccc(C(F)(F)F)cc1 | -3.1%
OC[C@H]1O[C@H](n2cnc3c(N[C@H]4CCC[C@@H]4O)ncnc32)[C@H](O)[C@@H]1O | 5.7% (active)
NC(=S)c1ccc[n+]([C@@H]2O[C@@H](COP(=O)([O-])OP(=O)(O)OC[C@H]3O[C@@H](n4cnc5c(N)ncnc54)C(OP(=O)(O)O)[C@H]3O)C(O)C2O)c1 (stereo partly specified) | 4.8% (active)
O=C1C2C=CC=CC2=NC(=S)N1CCN1CCC(=C(c2ccc(F)cc2)c2ccc(F)cc2)CC1 (stereo unspecified) | 4.1% (active)
CN(C)CCC=C1c2ccccc2CCc2ccccc21 | 23.9% (active)
O=C(O)CCCCCCCC(=O)O | 11.4% (active)
N=C(N)SCCc1ccc(CCSC(=N)N)cc1 | 9% (active)
NC(N)=NC(=O)c1nc(Cl)c(N)nc1N | 20.2% (active)
CCN(Cc1ccncc1)C(=O)C(CO)c1ccccc1 (stereo unspecified) | 1.5% (active)

SMILES | inhibition
Nc1nc(OCC2CCCCC2)c2[nH]cnc2n1 | 11.1% (active)
CC(C(=O)O)c1ccc(CC2CCCC2=O)cc1 (stereo unspecified) | 13.5% (active)
COc1ccccc1N1CCN(CCCCN2C(=O)c3ccccc3C2=O)CC1 | 2% (active)
CC(=O)[C@]1(O)Cc2c(O)c3c(c(O)c2[C@@H](O[C@H]2C[C@H](N)[C@H](O)[C@H](C)O2)C1)C(=O)c1ccccc1C3=O | 50.8% (active)
Oc1cc2c(cc1O)C(c1ccccc1)CNCC2 (stereo unspecified) | 57.5% (active)
CC1=C(/C=C/C(C)=C/C=C/C(C)=C/C(=O)O)C(C)(C)CCC1 | 11.4% (active)
CCCCCCCCCCC(C)(C)C(=O)Nc1c(OC)cc(OC)cc1OC | 15.9% (active)
C[C@@H](NCCc1ccc(O)cc1)[C@@H](O)c1ccc(O)cc1 | 14.4% (active)
OC(CN1CCC(Cc2ccc(F)cc2)CC1)c1ccc(Cl)cc1 (stereo unspecified) | 1.3% (active)
CCOC(=O)C1=C[C@]2(CC)CCCN3CCc4c(n1c1ccccc41)[C@@H]32 | 8.5% (active)
CCN(CC)CCNC(=O)c1ccc(N)cc1 | 7.8% (active)
N#Cc1cc([N+](=O)[O-])c2sc(C(N)=O)[n+]([O-])c2c1 | 25.4% (active)
CC(C)[C@@H]1CC[C@@H](C)C[C@@H]1P(=O)(c1ccccc1)c1ccccc1 | -5.2%
Nc1ncnc2c1ncn2C1CCCO1 (stereo unspecified) | -13.6%
COc1ccc(Cl)cc1C(=O)NCCc1ccc(S(=O)(=O)NC(=O)NC2CCCCC2)cc1 | 7.7% (active)
Cc1c(OCC(F)(F)F)ccnc1CS(=O)c1nc2ccccc2[nH]1 (stereo unspecified) | 2.3% (active)
CC(C)(C(=O)O)c1ccc(C(O)CCCN2CCC(C(O)(c3ccccc3)c3ccccc3)CC2)cc1 (stereo unspecified) | -4.1%
NCC(O)(CS(=O)(=O)O)c1ccc(Cl)cc1 (stereo unspecified) | -0.3%
OC(CCN1CCCCC1)(c1ccccc1)C1CC2C=CC1C2 (stereo unspecified) | 8.3% (active)
O=c1[nH]c2cc(C(F)(F)F)ccc2n1-c1cc(C(F)(F)F)ccc1O | 11.5% (active)
Ic1ccc(N2CCN(Cc3c[nH]c4ncccc34)CC2)cc1 | 23.8% (active)
COc1cc2ncnc(Nc3cccc(Cl)c3)c2cc1OC | 0.4% (active)
S=C(S)N1CCCC1 | 86.2% (active)
